Among all 1,300 compounds or so, about 380 (29%) were called active. About 37% were inconclusive and are not listed. Calls come from the whole dose curve; as a rule, active = well fitted inhibition curve with a large enough effect; inconclusive = small, poorly fitted or top-dose-only effect; inactive = flat fitted curve, though single readings scatter. The list shows a part of the results.
Target: Thyrotropin receptor (Homo sapiens) (UniProt P16473)
Experiment: qHTS for antagonists of the Thyroid Stimulation Hormone Receptor: Hit Validation in Primary Screen; note: nearly all actives have a fitted effect of over 80% in size;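 for activity change, negative = inhibition: cells stimulated with TSH at EC80 of 4 nM during compound exposure; cAMP by competitive HTRF where cellular cAMP lowers the 665 nm FRET signal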
Details: TSHR-expressing cells, cAMP antagonist mode; series mostly up to 58 µM; activity change, negative = inhibition: at the top concentration
Description: The thyroid-stimulating hormone receptor (TSHR) is a member of the 7 trans-membrane-spanning receptor (7TMR) family of cell surface receptors. TSHR-mediated hyperthyroidism is important in thyroid pathology. The development of small molecule antagonists of TSHR may lead to therapeutic approaches for TSHR-mediated hyperthyroidism caused by constitutively activating mutations or stimulating auto-antibodies associated with Graves' disease. Graves' disease is the leading cause of hyperthyroidism and is caused by autoantibodies that stimulate TSHR (TsAbs) causing thyroid growth and unregulated overproduction of thyroid hormones and existing treatments have liabilities (agranulocytosis). In addition, TSHRs are known to be expressed in multiple extrathyroidal tissues including bone, brain, kidney, testis, fat and cells of the immune system but the role of the TSHR in these tissues is not clear. Therefore, TSHR antagonists/inverse agonists could be used as probes of extrathyroidal TSHR function. Finally, TSHR inverse agonists, which are a subclass of antagonists that inhibit agonist-independent (or basal or constitutive) TSHR signaling, could be used to inhibit TSH-independent signaling in patients with recurrent or metastatic thyroid cancer who are receiving thyroid hormone to suppress TSH.
In collaboration between scientist from the NCGC and the NIDDK, a miniaturized HTRF high-throughput screen was developed. It's a cell based assay, where an anti cAMP antibody contains a fluorescent cryptate tag (excitation 337 nm; emission 620 nm) and the acceptor is cAMP-d2 (excitation 620 nm; emission 665 nm). When antibody and cAMP-d2 interact and are excited by a 337 nm light, a FRET occurs resulting in emission at 665 nm. The assay is competition between cAMP-d2 and cAMP (from the cell lysate). The homogeneous protocol allows for one step dispense after stimulation that is automation friendly. This is a hit validation assay using the primary screen format.
NIH Chemical Genomics Center [NCGC]
NIH Molecular Libraries Probe Centers Network [MLPCN]
Assay Provider: Marvin Gershengorn, NIDDK
1. 3ul of 200 TSHR freshly harvested cells/well are dispensed into a 1536 TC-treated white solid bottom plate.
2. Through pintool addition, 23nl of compounds and control in 100% DMSO are added to the plate.
3. Then 1ul of EC80 TSH (4nM final) is added to the plate.
4. Assay is incubated at 37 deg C for 2 hours.
5. 2ul of cAMP antibody diluted 1:20 in lysis buffer is added.
6. Immediately following, 2ul of d2 diluted 1:20 in HBSS is added seperately.
7. The assay is incubated for 30 minutes at ambient room temperature.
8. The result is obtained by using a ViewLux read-out with HTRF settings.
% is set by controls: 0 for no effect and ±100 for the full control effect; potency is the fitted concentration of half-maximal effect.

Thyrotropin receptor (Homo sapiens), sequence (P16473 whole entry, looked up): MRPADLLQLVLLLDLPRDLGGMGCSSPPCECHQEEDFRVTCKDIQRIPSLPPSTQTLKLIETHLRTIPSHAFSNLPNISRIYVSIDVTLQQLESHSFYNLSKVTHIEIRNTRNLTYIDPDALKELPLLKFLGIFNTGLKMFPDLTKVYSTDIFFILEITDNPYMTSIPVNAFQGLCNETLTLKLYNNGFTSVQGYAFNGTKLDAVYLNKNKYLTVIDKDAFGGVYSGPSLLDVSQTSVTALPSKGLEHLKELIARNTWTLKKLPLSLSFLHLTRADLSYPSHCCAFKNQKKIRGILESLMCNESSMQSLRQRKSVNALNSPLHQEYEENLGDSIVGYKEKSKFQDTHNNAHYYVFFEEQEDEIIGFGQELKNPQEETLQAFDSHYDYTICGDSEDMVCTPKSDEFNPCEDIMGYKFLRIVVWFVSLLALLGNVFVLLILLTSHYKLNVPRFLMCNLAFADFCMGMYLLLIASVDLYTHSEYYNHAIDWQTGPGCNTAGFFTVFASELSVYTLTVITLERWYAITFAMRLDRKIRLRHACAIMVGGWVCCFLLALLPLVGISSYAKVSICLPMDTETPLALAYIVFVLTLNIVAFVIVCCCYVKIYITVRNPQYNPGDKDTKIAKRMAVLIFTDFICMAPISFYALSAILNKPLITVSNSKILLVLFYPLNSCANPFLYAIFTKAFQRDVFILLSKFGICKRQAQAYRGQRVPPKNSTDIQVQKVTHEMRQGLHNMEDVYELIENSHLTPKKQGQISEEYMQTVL

Structure (SMILES) | Potency | activity change, negative = inhibition
O=S(=O)(Nc1cc(Cl)ccc1-n1cncn1)c1cc(Br)ccc1Br | 15.1 µM (active) | 
COc1ccc(-n2c(SCC(=O)Nc3cc(C)on3)nc3c(c2=O)SCC3)cc1OC |  | -4.24% (inactive)
CCOc1ccc(N(CC(=O)NCc2ccc(F)cc2)C(=O)CCC(=O)Nc2nccs2)cc1 |  | -3.75% (inactive)
CC(C)Nc1nc(SC(C)C(=O)Nc2ccccc2)nc(N(C)C)n1 (stereo unspecified) |  | -11.7% (inactive)
CCSC1=NSC2=NC(=O)/C(=C\c3coc4ccccc4c3=O)C(=N)N12 | 1.69 µM (active) | 
N#CC1=C(C2CC2)CC(c2ccccc2)C(C#N)=C1N (stereo unspecified) |  | -3.77% (inactive)
Cc1noc(C)c1COc1ccccc1C(=O)N(C)Cc1ccc(C(C)(C)C)cc1 | 30.1 µM (active) | 
COc1ccc(-c2cn(CCCOCc3ccccc3)nn2)cc1 |  | -4.03% (inactive)
CCN1C(=NCc2ccc(OC)cc2)N[C@@H](CCc2ccccc2)[C@H](C(=O)NCc2ccc(OC)cc2)[C@H]1C |  | -6.54% (inactive)
CC(C)(C)OC(=O)NCCCCCc1cn([C@@H](CO)C(=O)NCCCCCCCCCCC(=O)N2CCN(C(=O)OC(C)(C)C)CC2)nn1 | 16.9 µM (active) | 
O=C(CN1C(=O)NC2(CCCCCC2)C1=O)N1CCC(Cc2ccccc2)CC1 | 21.3 µM (active) | 
CCN(C(=O)c1cc2c(=O)n3ccccc3nc2n1C)C1CCCCC1 |  | -7.38% (inactive)
CCOC(=O)COc1ccccc1/C=C\[N+](=O)[O-] | 30.1 µM (active) | 
CCN(CC)C(=O)Cn1c(=O)n(-c2ccccc2)c(=O)c2sccc21 |  | -6.22% (inactive)
O=C1c2cccc3c(O)ccc(c23)C(=O)N1c1ccc(Cl)cc1 | 30.1 µM (active) | 
O=C(c1cc(COc2cccc3cnccc23)on1)N1CCCC(CCCO)C1 (stereo unspecified) | 13.5 µM (active) | 
COc1ccc(NS(=O)(=O)c2cc(-c3cnc(C4CC4)o3)ccc2C)cc1 | 26.9 µM (active) | 
COc1ccc(-n2nc(C(=O)NCC(=O)NCCCN3CCN(C)CC3)c3ccccc3c2=O)cc1 |  | -2.19% (inactive)
O=C(NC(=S)Nc1ccc(C(=O)N2CCOCC2)cc1)c1ccc([N+](=O)[O-])cc1 |  | -4.55% (inactive)
O=C(NCCc1ccccc1)c1cc2ccccc2oc1=O |  | -2.82% (inactive)
O=C(Nc1nc(-c2cccs2)cs1)c1cccc(S(=O)(=O)N2CCCCCC2)c1 |  | -9.77% (inactive)
CC(C)(CNC(=O)C1c2ccccc2-c2ccccc21)N1CCOCC1 |  | 2.56% (inactive)
O=C(c1ccc2c(c1)OCO2)N1CCN(S(=O)(=O)c2ccc(Cl)cc2)CC1 |  | -1.21% (inactive)
C=CCN(c1ccccc1)S(=O)(=O)c1ccc2[nH]cc(C(=O)NCCOC)c(=O)c2c1 |  | -10.1% (inactive)

Structure (SMILES) | Potency | activity change, negative = inhibition
O=[N+]([O-])c1ccc(Sc2cccc[n+]2[O-])c2nonc12 | 8.49 µM (active) | 
COc1ccc(CN2CCCN(C)CC2)c(OC)c1C |  | -4.21% (inactive)
COc1cc(C(=O)NCCNC(=O)c2cnccn2)cc(OC)c1OC |  | -3.03% (inactive)
CCc1nnc(NS(=O)(=O)c2ccc(NC(=O)COc3ccc4ccccc4c3)cc2)s1 |  | -8.82% (inactive)
O=C(Nn1cnnc1)C(c1ccccc1)c1ccccc1 |  | -7.72% (inactive)
O=C1C(SCCO)=C(SCCO)C(=O)c2ccccc21 | 3.38 µM (active) | 
COc1ccc(CCNC2=C(Cl)C(=O)N(CCc3ccc(OC)c(OC)c3)C2=O)cc1OC | 21.3 µM (active) | 
CC(Sc1nn(-c2ccc(F)cc2)c(=S)s1)C(=O)c1c(N)n(C)c(=O)n(C)c1=O (stereo unspecified) | 37.9 µM (active) | 
CCN(c1ccc(OC)cc1)S(=O)(=O)c1cc(-c2cc(C)no2)ccc1C(C)C |  | -9.45% (inactive)
C=CCC1(CC=C)CCCN1C(=O)c1cc(COc2ccc(C)nc2)on1 | 15.1 µM (active) | 
Cc1ccc(CCNC(=O)C2CC(c3cc(C(F)(F)F)cc(C(F)(F)F)c3)=NO2)cc1 (stereo unspecified) |  | -3.66% (inactive)
COc1cccc(CNC(=O)CCCC(=O)NC(C)CCc2ccccc2)c1 (stereo unspecified) |  | -4.18% (inactive)
O=C(O)c1ccccc1NS(=O)(=O)c1cccc(-n2sc3ccccc3c2=O)c1 | 23.9 µM (active) | 
Cn1c(N=Nc2ccc(N3CCOCC3)cc2)[n+](C)c2ccccc21 | 12 µM (active) | 
O=C(O)c1cccc(NC2=C(Cl)C(=O)c3ccccc3C2=O)c1 | 23.9 µM (active) | 
CCOC(=O)Cn1c(=NC(=O)CSC(C)=O)sc2ccccc21 |  | -23.8% (inactive)
COc1cccc(NC(=S)N2CCCN(Cc3ccc(F)cc3)C2)c1 |  | -5.53% (inactive)
CCOC(=O)N1CCN(C(=O)c2ccc(NS(=O)(=O)c3ccc(C)cc3)cc2)CC1 |  | -10.8% (inactive)
COc1ccccc1C(=O)Nc1nnc(SCC(=O)NC2CCCC2)s1 |  | -5.73% (inactive)
CS(=O)(=O)N1CCc2cc(C(=O)Nc3ccc(COCC(F)(F)F)cc3)ccc21 |  | -11.9% (inactive)
Cn1c2c(c(=O)n(C)c1=O)C(C(F)(F)F)(C(F)(F)F)N=C(c1ccc(Cl)cc1)N2 | 19 µM (active) | 
O=C(Nc1ccc2nc3n(c(=O)c2c1)CCCCC3)C(=O)N1CCN(c2ccccc2F)CC1 |  | -13.9% (inactive)
O=C(Nc1ccc(Cl)c(Cl)c1)Nc1ccccc1O | 21.3 µM (active) | 
Cc1ccc(S(=O)(=O)Oc2ccc(/C=C(/NC(=O)c3ccccc3)C(=O)Nc3ccccc3)cc2)cc1 |  | -1.41% (inactive)

Structure (SMILES) | Potency | activity change, negative = inhibition
CCn1c(Cl)c(C=O)s/c1=N\S(=O)(=O)c1ccccc1 | 21.3 µM (active) | 
Cc1ccc(C(=O)Nc2ccc(Br)c(C(F)(F)F)c2)cc1 | 23.9 µM (active) | 
Cc1sc2ncn(CC(=O)NCCCC(=O)NCc3ccc(F)cc3)c(=O)c2c1C |  | -3% (inactive)
O=C(/C=C/c1cccc(Cl)c1)c1ccc([N+](=O)[O-])o1 | 26.9 µM (active) | 
O=C1NC(=S)SC1=C1CCCCCC1 | 30.1 µM (active) | 
Nc1nnc(COc2ccc(Br)cc2Br)s1 |  | -5.73% (inactive)
CN(c1ccccc1)S(=O)(=O)c1ccc(NC(=O)c2nc(S(C)(=O)=O)ncc2Cl)cc1 | 21.3 µM (active) | 
Cc1ccccc1NC(=O)CCc1c(C)nn(-c2ccc(N3CCOCC3)nn2)c1C |  | -1.58% (inactive)
CC(=O)Nc1ccc(-c2csc(NC(=O)Nc3ccccc3)n2)cc1 | 37.9 µM (active) | 
O=C(CSc1ccc2nnc(CCNC(=O)c3ccccc3)n2n1)NCc1ccc(F)cc1 |  | -0.864% (inactive)
COCCCn1c(=O)c2sccc2n(Cc2cccc(C)c2)c1=O |  | -8.56% (inactive)
C=CCSc1nsc(NC(=O)Nc2ccc(F)cc2)n1 | 7.57 µM (active) | 
O=C(NC(Nc1nc2ccc([N+](=O)[O-])cc2s1)(C(F)(F)F)C(F)(F)F)c1ccccc1 | 0.953 µM (active) | 
Cc1nn(-c2ccc(N3CCOCC3)nn2)c(C)c1CCC(=O)NCc1ccccc1F |  | -2.51% (inactive)
COc1ccc(NC(=O)CCC2CCCCC2)cc1S(=O)(=O)N1CCCCC1 | 37.9 µM (active) | 
Cc1cc(C(=O)CCl)c(C)n1CCc1ccccc1 | 30.1 µM (active) | 
Cc1ccc(O)c(N=Cc2cc(Cc3ccccc3)cc([N+](=O)[O-])c2O)c1 | 16.9 µM (active) | 
Cc1ccccc1NC(=O)C1C2CCCCC21 (stereo unspecified) |  | -5.88% (inactive)
CCn1nnc2cc(C(=O)NCC(c3ccccc3OC)N(C)C)ccc21 (stereo unspecified) |  | -6.48% (inactive)
Cn1nnnc1SCC1=C(C(=O)O)N2C(=O)C(NC(=O)C3CC3c3ccccc3)C2SC1 (stereo unspecified) |  | -2.74% (inactive)
CC(=O)c1cccc(NC(=O)c2sc3nc4n(c(=O)c3c2C)CCCC4)c1 |  | -17.4% (inactive)
CNC(=S)n1cnc(N)n1 |  | -2.97% (inactive)
C1=C(CCNc2ncnc3c2[nH]c2ccccc23)CCCC1 | 23.9 µM (active) | 
CCc1nnc(NC(=O)c2ccc(Cl)c(S(=O)(=O)N3CCc4ccccc43)c2)s1 | 7.57 µM (active) | 

Structure (SMILES) | Potency | activity change, negative = inhibition
Cc1[nH]n(-c2ccccc2)c(=O)c1N=Nc1c(O)cc(S(=O)(=O)N(C)C)c2ccccc12 | 8.49 µM (active) | 
O=c1cc(C(F)(F)F)[nH]c2ccc(OC(F)(F)F)cc12 | 9.53 µM (active) | 
COc1ccccc1C(=O)NCCC(=O)Nc1ccc(OC(F)(F)F)cc1 |  | -14.9% (inactive)
O=C1C=C(c2ccc3[nH]ccc3c2)C[C@@H](c2ccc(Cl)cc2)C1 |  | -9.05% (inactive)
COc1ccc(CCNC(=O)c2ccc(Cl)c(S(=O)(=O)N3CCCCCC3)c2)cc1 | 16.9 µM (active) | 
O=C(NCCN1CCOCC1)c1c(Cl)cccc1Cl |  | -6.48% (inactive)
C=CS(=O)(=O)c1sc(Cl)c(N2CCOCC2)c1[N+](=O)[O-] | 26.9 µM (active) | 
CN(C)c1ccc(/C=C/c2cc[n+](C)cc2)cc1 | 37.9 µM (active) | 
O=C(c1cccc(Cl)c1)N1CCN(Cc2ccc3c(c2)OCO3)CC1 |  | -6.83% (inactive)
O=C(N=C1SC2CS(=O)(=O)CC2N1c1ccc(F)cc1)C1CC1 (stereo unspecified) |  | -2.68% (inactive)
CCCn1nnc(NC(=O)C(C)Oc2ccc(Cl)cc2Cl)n1 (stereo unspecified) |  | 1.58% (inactive)
O=C(CSc1nnc(-c2ccncc2)n1Cc1ccco1)Nc1nc(-c2ccccc2)cs1 | 21.3 µM (active) | 
COc1ccc(OC)c2c1C(=O)C(Cl)=C(Cl)C2=O | 33.8 µM (active) | 
COC(=O)C1C(=O)NC(SC)=C(C#N)C1c1ccccc1 (stereo unspecified) |  | -3.77% (inactive)
COc1ccc(-c2cc(C3CCN(c4cc(Cl)nc(N)n4)CC3)[nH]n2)cc1 | 37.9 µM (active) | 
CC(=O)c1ccc(S(=O)(=O)N2CCN(CCOc3ccc(Br)cc3)CC2)cc1 | 30.1 µM (active) | 
O=C(Nc1cc(Sc2nc3ccccc3s2)cc([N+](=O)[O-])c1)c1ccccc1F |  | -6.57% (inactive)
O=C(NC1CCCCC1)c1cc(-c2ccccc2O)on1 |  | -8.18% (inactive)
COC(=O)c1ccc(COc2cc(O)c3c(c2)OC(C)(C)CC3=O)cc1 | 30.1 µM (active) | 
COc1cc(NC(=O)C(C)C)ccc1NC(=O)c1ccco1 |  | -9.42% (inactive)
Clc1ccccc1CN(Cc1ccccc1)c1ncnc2nc[nH]c12 | 26.9 µM (active) | 
Fc1cccc(Cl)c1CNCc1cccnc1 |  | -6.25% (inactive)
CCOc1ccc2nc(NC(=O)CS(=O)(=O)c3ccccc3)sc2c1 |  | -7.2% (inactive)
CCCCc1c(C)nc2nc(SCc3ccc(Cl)cc3)[nH]n2c1=O | 21.3 µM (active) | 
